Experimental data from paper PMC7862700, “An all-to-all approach to the identification of sequence-specific readers for epigenetic DNA modifications on cytosine”.

Assays:
Assay in all cases: DAPPL (digital affinity profiling via proximity ligation, sequencing); 10 mM Tris-HCl pH 7.5, 50 mM NaCl, 1 mM DTT, 4% glycerol, room temperature, 30 min; GST-TFs on glutathione beads, 16-mer random dsDNA library, 0.1% formaldehyde crosslink after washing; high values mean tight binding
FLI1 = molecular target: T1, FLI1 (Homo sapiens, UniProt Q01543 1-452); conditions: protein: recombinant; tags: N-terminal GST; dsDNA, one strand shown
T1 sequence: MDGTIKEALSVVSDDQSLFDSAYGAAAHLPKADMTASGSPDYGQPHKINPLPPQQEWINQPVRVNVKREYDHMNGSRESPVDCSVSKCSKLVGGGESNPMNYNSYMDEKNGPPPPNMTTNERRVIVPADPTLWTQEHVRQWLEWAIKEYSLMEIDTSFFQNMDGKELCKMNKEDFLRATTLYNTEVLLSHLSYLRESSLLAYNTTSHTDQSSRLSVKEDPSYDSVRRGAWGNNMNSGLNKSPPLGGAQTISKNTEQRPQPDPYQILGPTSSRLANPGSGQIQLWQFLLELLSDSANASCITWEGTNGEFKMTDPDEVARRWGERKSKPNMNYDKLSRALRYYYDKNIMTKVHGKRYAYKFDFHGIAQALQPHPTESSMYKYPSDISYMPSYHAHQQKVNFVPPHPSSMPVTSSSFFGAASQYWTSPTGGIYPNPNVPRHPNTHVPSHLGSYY
Outline: (§1)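 Sequencing on an Illumina NextSeq500 followed washing, crosslinking with 0.1% formaldehyde, proximity ligation (BsaI/T4 ligase, 1 h, 37 °C) and PCR amplification of pools that had been incubated for 30 min at room temperature with 200 nmole of a random double-stranded 16-mer DNA library in Tris/NaCl/DTT/glycerol buffer. Each pool held DNA-barcoded human transcription factors, expressed in yeast as GST fusions and captured on glutathione beads, plus a tag-only sample. Binding signal is a hexamer's read frequency for a factor divided by its frequency in the tag-only sample.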

ELK1 = molecular target: T2, ELK1 (Homo sapiens, UniProt P19419 1-428); conditions: protein: recombinant; tags: N-terminal GST; dsDNA, one strand shown
T2 sequence: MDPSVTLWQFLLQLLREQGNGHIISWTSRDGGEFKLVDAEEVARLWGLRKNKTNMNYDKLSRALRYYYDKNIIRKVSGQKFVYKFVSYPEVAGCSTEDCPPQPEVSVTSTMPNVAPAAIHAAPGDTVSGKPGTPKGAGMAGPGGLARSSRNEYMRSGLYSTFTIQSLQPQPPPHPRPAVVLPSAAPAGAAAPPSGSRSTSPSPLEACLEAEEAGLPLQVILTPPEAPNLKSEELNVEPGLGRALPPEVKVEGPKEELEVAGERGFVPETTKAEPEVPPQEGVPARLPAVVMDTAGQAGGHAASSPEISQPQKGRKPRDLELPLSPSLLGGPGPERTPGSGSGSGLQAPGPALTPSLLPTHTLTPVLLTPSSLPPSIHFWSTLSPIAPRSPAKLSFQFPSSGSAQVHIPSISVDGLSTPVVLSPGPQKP
Outline: as §1

GABPA = molecular target: T3, GABPA (Homo sapiens, UniProt Q06546 1-454); conditions: protein: recombinant; tags: N-terminal GST; dsDNA, one strand shown
T3 sequence: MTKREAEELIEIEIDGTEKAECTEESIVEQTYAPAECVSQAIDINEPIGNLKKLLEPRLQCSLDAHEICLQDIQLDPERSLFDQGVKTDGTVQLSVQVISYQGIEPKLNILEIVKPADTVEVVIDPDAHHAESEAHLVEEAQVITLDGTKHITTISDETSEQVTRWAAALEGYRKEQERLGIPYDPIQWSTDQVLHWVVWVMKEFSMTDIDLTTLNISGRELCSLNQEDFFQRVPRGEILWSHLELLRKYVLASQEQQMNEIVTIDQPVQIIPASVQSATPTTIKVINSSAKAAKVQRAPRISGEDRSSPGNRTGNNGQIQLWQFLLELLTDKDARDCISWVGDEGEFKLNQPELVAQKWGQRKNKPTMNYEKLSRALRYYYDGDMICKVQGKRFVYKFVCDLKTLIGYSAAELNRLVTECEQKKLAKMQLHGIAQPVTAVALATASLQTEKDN
Outline: as §1

ERG = molecular target: T4, ERG (Homo sapiens, UniProt P11308 1-479); conditions: protein: recombinant; tags: N-terminal GST; dsDNA, one strand shown
T4 sequence: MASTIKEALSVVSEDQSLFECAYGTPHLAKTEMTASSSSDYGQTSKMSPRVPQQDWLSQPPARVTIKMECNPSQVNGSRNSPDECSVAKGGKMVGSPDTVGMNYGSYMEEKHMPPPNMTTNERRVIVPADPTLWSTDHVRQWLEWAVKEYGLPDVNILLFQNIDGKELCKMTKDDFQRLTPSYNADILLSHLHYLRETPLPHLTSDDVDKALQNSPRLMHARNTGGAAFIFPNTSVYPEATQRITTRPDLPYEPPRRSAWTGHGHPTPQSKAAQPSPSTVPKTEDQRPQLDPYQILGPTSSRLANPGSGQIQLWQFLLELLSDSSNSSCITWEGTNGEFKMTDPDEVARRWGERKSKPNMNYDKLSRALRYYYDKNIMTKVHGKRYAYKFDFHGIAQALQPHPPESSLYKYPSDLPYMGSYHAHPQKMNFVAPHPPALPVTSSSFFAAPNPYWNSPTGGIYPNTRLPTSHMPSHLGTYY
Outline: as §1

ELF1 = ELF1 (Homo sapiens, UniProt P32519 1-619); conditions: protein: recombinant; tags: N-terminal GST; dsDNA, one strand shown
Sequence of ELF1 (P32519 whole entry): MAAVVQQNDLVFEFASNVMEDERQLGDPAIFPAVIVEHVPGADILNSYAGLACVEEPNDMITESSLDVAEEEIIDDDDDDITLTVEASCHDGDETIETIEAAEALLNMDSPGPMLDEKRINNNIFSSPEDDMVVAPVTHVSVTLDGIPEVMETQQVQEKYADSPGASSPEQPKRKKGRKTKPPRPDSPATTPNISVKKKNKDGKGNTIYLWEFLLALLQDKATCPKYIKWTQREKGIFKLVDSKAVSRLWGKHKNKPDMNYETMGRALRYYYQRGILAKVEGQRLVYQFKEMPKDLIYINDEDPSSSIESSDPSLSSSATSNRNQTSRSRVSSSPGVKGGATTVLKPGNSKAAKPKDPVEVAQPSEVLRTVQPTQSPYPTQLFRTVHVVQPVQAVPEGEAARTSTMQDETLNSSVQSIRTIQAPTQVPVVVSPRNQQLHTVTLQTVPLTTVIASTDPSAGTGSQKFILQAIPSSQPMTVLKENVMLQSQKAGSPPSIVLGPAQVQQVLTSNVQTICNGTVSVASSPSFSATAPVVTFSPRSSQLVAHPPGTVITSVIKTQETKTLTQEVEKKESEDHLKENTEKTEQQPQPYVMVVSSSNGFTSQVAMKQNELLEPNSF
Outline: as §1

EHF = molecular target: T5, EHF (Homo sapiens, UniProt Q9NZC4 1-300); conditions: protein: recombinant; tags: N-terminal GST; dsDNA, one strand shown
T5 sequence: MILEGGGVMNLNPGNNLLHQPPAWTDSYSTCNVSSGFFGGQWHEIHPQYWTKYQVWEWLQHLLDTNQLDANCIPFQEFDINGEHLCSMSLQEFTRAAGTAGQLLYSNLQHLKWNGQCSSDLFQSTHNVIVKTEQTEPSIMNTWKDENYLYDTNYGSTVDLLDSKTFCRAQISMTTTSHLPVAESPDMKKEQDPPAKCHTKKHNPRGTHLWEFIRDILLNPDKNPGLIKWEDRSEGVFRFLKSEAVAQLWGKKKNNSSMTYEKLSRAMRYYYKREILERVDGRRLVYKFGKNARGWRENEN
Outline: as §1

SPI1 = SPI1 (Homo sapiens, UniProt P17947 1-270); conditions: protein: recombinant; tags: N-terminal GST; dsDNA, one strand shown
Outline: as §1

SPIB = SPIB (Homo sapiens, UniProt Q01892 1-262); conditions: protein: recombinant; tags: N-terminal GST; dsDNA, one strand shown
Sequence of SPIB (Q01892 whole entry): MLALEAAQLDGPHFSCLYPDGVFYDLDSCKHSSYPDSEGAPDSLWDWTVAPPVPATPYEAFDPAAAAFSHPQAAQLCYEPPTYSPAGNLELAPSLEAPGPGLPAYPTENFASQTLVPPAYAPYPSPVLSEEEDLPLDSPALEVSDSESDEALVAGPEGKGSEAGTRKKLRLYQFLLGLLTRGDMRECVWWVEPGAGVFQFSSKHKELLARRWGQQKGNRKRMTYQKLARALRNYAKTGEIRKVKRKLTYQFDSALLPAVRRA
Outline: as §1

ELK3 = molecular target: T6, ELK3 (Homo sapiens, UniProt P41970 1-407); conditions: protein: recombinant; tags: N-terminal GST; dsDNA, one strand shown
T6 sequence: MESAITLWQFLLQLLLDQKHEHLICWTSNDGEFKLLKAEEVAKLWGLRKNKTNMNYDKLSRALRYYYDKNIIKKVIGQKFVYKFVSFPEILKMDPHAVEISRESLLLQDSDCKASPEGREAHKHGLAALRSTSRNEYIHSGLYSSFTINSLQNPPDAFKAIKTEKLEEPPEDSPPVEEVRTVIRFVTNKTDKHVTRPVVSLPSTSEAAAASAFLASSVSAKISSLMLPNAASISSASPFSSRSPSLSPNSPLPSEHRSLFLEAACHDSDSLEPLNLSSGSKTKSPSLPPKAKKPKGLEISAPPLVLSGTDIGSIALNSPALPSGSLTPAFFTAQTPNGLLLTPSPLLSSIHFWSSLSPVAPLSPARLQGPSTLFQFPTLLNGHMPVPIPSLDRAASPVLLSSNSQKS
Outline: as §1

FEV = molecular target: T7, FEV (Homo sapiens, UniProt Q99581 1-238); conditions: protein: recombinant; tags: N-terminal GST; dsDNA, one strand shown
T7 sequence: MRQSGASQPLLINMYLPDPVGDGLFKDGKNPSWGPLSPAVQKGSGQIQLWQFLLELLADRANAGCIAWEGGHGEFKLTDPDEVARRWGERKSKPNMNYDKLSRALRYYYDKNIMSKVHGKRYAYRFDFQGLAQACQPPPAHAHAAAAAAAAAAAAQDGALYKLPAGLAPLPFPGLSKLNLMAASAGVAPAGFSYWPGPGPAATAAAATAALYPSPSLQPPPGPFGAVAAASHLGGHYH
Outline: as §1

ETV5 = ETV5 (Homo sapiens, UniProt P41161 1-510); conditions: protein: recombinant; tags: N-terminal GST; dsDNA, one strand shown
Sequence of ETV5 (P41161 whole entry): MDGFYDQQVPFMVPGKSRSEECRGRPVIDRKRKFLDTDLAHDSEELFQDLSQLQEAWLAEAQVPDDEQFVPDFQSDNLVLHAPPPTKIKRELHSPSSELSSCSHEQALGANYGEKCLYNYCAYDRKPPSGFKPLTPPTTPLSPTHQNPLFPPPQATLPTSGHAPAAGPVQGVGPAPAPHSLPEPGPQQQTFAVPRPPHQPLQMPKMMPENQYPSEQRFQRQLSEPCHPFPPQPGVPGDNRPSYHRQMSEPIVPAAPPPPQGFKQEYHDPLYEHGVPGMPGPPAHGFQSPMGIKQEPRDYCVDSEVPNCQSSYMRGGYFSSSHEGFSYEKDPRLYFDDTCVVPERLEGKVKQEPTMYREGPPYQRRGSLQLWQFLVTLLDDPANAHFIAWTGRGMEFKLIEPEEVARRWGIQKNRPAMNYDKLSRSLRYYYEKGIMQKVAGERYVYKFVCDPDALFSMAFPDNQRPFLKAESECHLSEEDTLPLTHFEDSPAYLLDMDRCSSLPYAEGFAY
Outline: as §1

HSF1 = HSF1 (Homo sapiens, UniProt Q00613 1-529); conditions: protein: recombinant; tags: N-terminal GST; chain copies: 3; dsDNA, one strand shown
Sequence of HSF1 (Q00613 whole entry): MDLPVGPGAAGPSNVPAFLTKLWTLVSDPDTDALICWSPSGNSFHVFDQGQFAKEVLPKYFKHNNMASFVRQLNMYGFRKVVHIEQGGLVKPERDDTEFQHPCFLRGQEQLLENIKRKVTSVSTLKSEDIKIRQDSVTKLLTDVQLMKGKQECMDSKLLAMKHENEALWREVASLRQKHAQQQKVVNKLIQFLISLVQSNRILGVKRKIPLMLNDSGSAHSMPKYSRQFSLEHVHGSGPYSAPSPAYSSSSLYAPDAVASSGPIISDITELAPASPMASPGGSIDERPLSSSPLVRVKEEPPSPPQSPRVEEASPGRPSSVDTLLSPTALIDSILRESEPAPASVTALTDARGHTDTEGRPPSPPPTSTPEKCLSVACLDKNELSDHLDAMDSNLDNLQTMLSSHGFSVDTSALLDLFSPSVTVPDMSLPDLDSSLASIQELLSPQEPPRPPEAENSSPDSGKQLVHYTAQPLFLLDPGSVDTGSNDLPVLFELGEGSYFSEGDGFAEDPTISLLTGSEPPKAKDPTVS
Outline: as §1

SPIC = molecular target: T8, SPIC (Homo sapiens, UniProt Q8N5J4 1-248); conditions: protein: recombinant; tags: N-terminal GST; dsDNA, one strand shown
T8 sequence: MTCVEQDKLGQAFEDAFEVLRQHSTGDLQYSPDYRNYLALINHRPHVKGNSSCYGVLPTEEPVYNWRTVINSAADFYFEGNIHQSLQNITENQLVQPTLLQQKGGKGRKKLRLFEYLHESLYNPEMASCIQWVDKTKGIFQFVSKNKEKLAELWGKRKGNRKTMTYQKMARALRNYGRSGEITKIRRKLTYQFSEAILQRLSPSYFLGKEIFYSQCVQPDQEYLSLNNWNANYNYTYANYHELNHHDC
Outline: as §1

ELF4 = ELF4 (Homo sapiens, UniProt Q99607 1-663); conditions: protein: recombinant; tags: N-terminal GST; dsDNA, one strand shown
Sequence of ELF4 (Q99607 whole entry): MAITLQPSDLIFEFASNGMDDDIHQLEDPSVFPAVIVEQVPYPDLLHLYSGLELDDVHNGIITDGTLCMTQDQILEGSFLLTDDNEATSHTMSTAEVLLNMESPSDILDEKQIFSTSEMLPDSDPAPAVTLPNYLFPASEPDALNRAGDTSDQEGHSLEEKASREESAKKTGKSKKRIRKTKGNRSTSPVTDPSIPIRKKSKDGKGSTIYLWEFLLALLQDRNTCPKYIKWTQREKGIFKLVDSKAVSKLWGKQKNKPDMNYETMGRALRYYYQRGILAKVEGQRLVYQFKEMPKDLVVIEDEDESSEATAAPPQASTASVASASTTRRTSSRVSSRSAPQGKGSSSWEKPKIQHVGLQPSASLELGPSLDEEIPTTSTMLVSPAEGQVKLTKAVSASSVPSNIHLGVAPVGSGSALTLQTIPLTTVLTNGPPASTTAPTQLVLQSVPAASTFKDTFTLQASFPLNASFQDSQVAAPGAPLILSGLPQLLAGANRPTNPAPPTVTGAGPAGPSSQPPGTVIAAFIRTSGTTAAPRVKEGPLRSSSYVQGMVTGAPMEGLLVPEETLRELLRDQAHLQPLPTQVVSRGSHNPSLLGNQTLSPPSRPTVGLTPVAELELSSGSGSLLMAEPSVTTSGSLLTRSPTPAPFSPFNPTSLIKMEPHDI
Outline: as §1

ELK4 = molecular target: T9, ELK4 (Homo sapiens, UniProt P28324-2 1-405); conditions: protein: recombinant; tags: N-terminal GST; dsDNA, one strand shown
T9 sequence: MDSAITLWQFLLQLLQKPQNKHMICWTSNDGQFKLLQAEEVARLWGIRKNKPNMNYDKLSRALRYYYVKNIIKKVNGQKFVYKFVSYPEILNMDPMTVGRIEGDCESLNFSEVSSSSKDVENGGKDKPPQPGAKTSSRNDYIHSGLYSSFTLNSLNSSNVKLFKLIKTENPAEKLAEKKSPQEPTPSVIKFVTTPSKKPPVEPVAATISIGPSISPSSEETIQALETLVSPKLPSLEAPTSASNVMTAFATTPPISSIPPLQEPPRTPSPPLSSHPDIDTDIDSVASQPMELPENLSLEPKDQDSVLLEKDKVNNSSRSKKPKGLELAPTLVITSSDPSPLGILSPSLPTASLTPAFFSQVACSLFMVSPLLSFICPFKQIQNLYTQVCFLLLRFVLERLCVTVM
Outline: as §1

ETV2 = molecular target: T10, ETV2 (Homo sapiens, UniProt O00321 1-342); conditions: protein: recombinant; tags: N-terminal GST; dsDNA, one strand shown
T10 sequence: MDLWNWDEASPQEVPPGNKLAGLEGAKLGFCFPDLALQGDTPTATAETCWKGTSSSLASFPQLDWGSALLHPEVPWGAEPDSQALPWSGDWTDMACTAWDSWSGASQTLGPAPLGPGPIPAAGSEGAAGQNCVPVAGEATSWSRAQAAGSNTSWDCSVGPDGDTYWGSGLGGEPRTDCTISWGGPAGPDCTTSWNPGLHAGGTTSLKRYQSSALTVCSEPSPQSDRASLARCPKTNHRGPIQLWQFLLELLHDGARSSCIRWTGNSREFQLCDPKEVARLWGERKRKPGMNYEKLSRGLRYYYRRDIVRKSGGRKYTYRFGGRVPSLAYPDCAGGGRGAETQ
Outline: as §1

ELF3 = molecular target: T11, ELF3 (Homo sapiens, UniProt P78545 1-371); conditions: protein: recombinant; tags: N-terminal GST; dsDNA, one strand shown
T11 sequence: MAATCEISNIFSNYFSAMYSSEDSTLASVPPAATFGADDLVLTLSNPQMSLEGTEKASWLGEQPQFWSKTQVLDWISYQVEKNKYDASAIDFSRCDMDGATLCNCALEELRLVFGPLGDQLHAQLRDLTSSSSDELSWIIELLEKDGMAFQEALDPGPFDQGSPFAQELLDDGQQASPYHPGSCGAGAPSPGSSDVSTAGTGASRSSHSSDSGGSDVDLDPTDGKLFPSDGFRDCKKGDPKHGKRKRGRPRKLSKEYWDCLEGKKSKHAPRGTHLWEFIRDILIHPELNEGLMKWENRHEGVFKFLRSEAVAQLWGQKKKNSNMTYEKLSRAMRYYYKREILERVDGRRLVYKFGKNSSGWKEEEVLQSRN
Outline: as §1

CRX = CRX (Homo sapiens, UniProt O43186 1-299); conditions: protein: recombinant; tags: N-terminal GST; dsDNA, one strand shown
Sequence of CRX (O43186 whole entry): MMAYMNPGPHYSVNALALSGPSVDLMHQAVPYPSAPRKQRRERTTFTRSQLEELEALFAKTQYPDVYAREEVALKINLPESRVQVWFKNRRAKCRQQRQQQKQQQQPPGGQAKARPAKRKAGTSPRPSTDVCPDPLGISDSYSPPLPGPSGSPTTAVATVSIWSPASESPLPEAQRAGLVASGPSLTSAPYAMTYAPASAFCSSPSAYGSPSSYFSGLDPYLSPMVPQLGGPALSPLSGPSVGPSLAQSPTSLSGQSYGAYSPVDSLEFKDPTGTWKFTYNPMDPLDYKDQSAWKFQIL
Outline: as §1

ETV1 = ETV1 (Homo sapiens, UniProt P50549 1-477); conditions: protein: recombinant; tags: N-terminal GST; dsDNA, one strand shown
Sequence of ETV1 (P50549 whole entry): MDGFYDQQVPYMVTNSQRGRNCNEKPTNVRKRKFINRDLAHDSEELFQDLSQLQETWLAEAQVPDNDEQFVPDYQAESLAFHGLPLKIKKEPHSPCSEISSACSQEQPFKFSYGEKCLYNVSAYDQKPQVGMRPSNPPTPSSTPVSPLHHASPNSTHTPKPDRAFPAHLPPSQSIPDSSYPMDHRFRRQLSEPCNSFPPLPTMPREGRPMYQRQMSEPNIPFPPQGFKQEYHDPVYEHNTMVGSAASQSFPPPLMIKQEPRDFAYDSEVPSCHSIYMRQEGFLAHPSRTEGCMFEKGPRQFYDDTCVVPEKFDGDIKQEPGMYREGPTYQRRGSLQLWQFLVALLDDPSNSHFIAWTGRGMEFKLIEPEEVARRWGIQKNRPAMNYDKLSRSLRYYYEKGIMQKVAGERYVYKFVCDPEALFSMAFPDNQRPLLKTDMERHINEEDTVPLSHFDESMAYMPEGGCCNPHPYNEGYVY
Outline: as §1

For ACTTCA, the binding signal (FLI1) was 1.43 fold enrichment (6-mer frequency, TF over GST control), the binding signal (ELK1) was 1.41 fold enrichment (6-mer frequency, TF over GST control) and the binding signal (GABPA) was 1.45 fold enrichment (6-mer frequency, TF over GST control). The binding signal (ERG) was 1.4 fold enrichment (6-mer frequency, TF over GST control), the binding signal (ELF1) was 1.42 fold enrichment (6-mer frequency, TF over GST control) and the binding signal (EHF) was 1.35 fold enrichment (6-mer frequency, TF over GST control). The binding signal (SPI1) was 1.45 fold enrichment (6-mer frequency, TF over GST control), the binding signal (SPIB) was 1.47 fold enrichment (6-mer frequency, TF over GST control) and the binding signal (ELK3) was 1.44 fold enrichment (6-mer frequency, TF over GST control). For the same sequence, the binding signal (FEV) was 1.38 fold enrichment (6-mer frequency, TF over GST control), the binding signal (ETV5) was 1.42 fold enrichment (6-mer frequency, TF over GST control) and the binding signal (HSF1) was 1.18 fold enrichment (6-mer frequency, TF over GST control). For the same sequence, the binding signal (SPIC) was 1.55 fold enrichment (6-mer frequency, TF over GST control), the binding signal (ELF4) was 1.33 fold enrichment (6-mer frequency, TF over GST control) and the binding signal (ELK4) was 1.56 fold enrichment (6-mer frequency, TF over GST control). For the same sequence, the binding signal (ETV2) was 1.37 fold enrichment (6-mer frequency, TF over GST control), the binding signal (ELF3) was 1.44 fold enrichment (6-mer frequency, TF over GST control) and the binding signal (CRX) was 1.17 fold enrichment (6-mer frequency, TF over GST control). The binding signal (ETV1) was 1.48 fold enrichment (6-mer frequency, TF over GST control).
